Assay results: PubChem BioAssay (NCI)
About 83,000 compounds went through this panel and 20% of them were active in at least one assay; those are over-represented in the sample as a whole.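 Each cell line was grown in a 96-well plate and treated with one concentration of compound for 48 hours. Values below 10 were considered active.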 A number with no mark means an inactive call. Active and inactive are the calls of the source.

Key:
Experiment in all cases: NCI-60 one-dose screen, 48 h (100 = growth as untreated, 0 = no growth, -100 = all killed)
Conditions in all cases: 10 µM unless noted
[1] = system: SR leukemia
[2] = system: RPMI-8226 leukemia
[3] = system: OVCAR-8 ovarian
[4] = system: OVCAR-5 ovarian
[5] = system: OVCAR-4 ovarian
[6] = system: SK-OV-3 ovarian
[7] = system: IGROV1 ovarian
[8] = system: OVCAR-3 ovarian
[9] = system: HS 578T breast
[10] = system: NCI/ADR-RES ovarian
[11] = system: T-47D breast
[12] = system: BT-549 breast
[13] = system: MDA-MB-435 melanoma
[14] = system: SW-620 colon
[15] = system: MCF7 breast
[16] = system: HCT-116 colon
[17] = system: HCC-2998 colon
[18] = system: KM12 colon

Row | Structure (SMILES) | growth [1] | growth [2] [%] | growth [3] | growth [4] [%] | growth [5] [%] | growth [6] | growth [7] [%] | growth [8] | growth [9] [%] | growth [10] | growth [11] [%] | growth [12] | growth [13] | growth [14] [%] | growth [15] | growth [16] | growth [17] | growth [18]
1 | Nc1[nH]c(=S)nc2oc(-c3ccccc3)c(-c3ccccc3)c12 | 93.8% | 99.8 | 101% | 98.2 | 97.2 | 103% | 100 | 102% | 91.1 | 98.9% | 96.8 | 106% | 104% | 106 | 96.6% | 101% | 110% | 98.9%
2 | C=CCOC(=O)C1=C(C)N(CC)C(=O)NC1c1c(Cl)n(C)c2ccccc12 (configuration not stated) | 96.1% | 93.8 | 98.2% | 90 | 103 | 102% | 98.9 | 108% | 96.4 | 94.1% | 91 | 102% | 98.1% | 101 | 98.7% | 90% | 91.2% | 85.7%
3 | C=CCC(CCCC)(C(=O)OCC)C(=O)OCC | 95.9% | 94.8 | 102% | 106 | 116 | 117% | 119 | 118% | 127 | 108% | 107 | 96.7% | 110% | 114 | 93% | 104% | 102% | 108%
4 | COc1ccc2c(c1)CCc1[nH]nc(-c3cc(OC)c(OC)c(OC)c3)c1-2 | -26.2% (active) | 22.3 | 7.98% (active) | 56 | 45.3 | -7.59% (active) | 25.5 | 1.01% (active) | 23 | 0.961% (active) | 31.3 | 5.42% (active) | -30.3% (active) | 20.4 | 6.38% (active) | -3.02% (active) | 5.58% (active) | 7.02% (active)
